Experimental data reported in PubChem BioAssay (NCATS).
Results filed as inconclusive are left out. Active and inactive are the calls of the source. Unless noted, the call rests on the fitted dose curve; in most records, active means well fitted curve in the direction sought with a large enough effect; inconclusive means small, poorly fitted or top-dose-only effect, or another doubt; inactive means no such curve, though single readings can be large; an effect the other way counts as inactive or inconclusive.

Experiments:
[1] = target: Pyruvate kinase (Leishmania mexicana) (UniProt Q27686); experiment: qHTS Validation Assay for Inhibitors of Leishmania Mexicana Pyruvate Kinase (AID 945); conditions: purified L. mexicana pyruvate kinase, enzyme activity, E451W mutant enzyme; series mostly up to 57.5 µM
Procedure, shortened: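 Substrate mix (0.5 mM PEP, 0.1 mM ADP, 7 mM MgCl2, 50 mM KCl, pH 7.2 imidazole) received compound by pin tool, then 0.2 nM LmPYK E451W. After 1 h at room temperature, PKLight was added and luminescence measured.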

[2] = target: Pyruvate kinase PKM (Homo sapiens) (UniProt P14618); experiment: qHTS Assay for Activators of Human Muscle Pyruvate Kinase (AID 954; active means well fitted curve in the direction sought with a large enough effect, not every such curve was filed as active); conditions: purified human muscle pyruvate kinase, luciferase-coupled luminescence, 1 h; series mostly up to 57.5 µM
Procedure, shortened: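 ATP production by PKM2 detected via luciferase luminescence after 1 h room-temperature reaction (0.1 nM enzyme, PEP at Km 0.5 mM, ADP 0.1 mM, pH 7.2 imidazole buffer). Inhibition scaled to no-enzyme control; activation referenced to 0.3 nM enzyme wells.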

[3] = MultiTox-Fluor Cytotoxicity Assay - LYMP1-001 - Live Cells (AID 947); conditions: LYMP1-001 lymphoblastoid cells, live-cell protease fluorescence viability; series mostly up to 92.2 µM; further: potency means the concentration at half of the fitted maximal effect
[4] = Cell Viability - LYMP1-002 - Assay at 16 hr (AID 948); conditions: LYMP1-002 lymphoblastoid cell viability; series mostly up to 92.2 µM; further: potency means the concentration at half of the fitted maximal effect
Procedure, shortened: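 In this qHTS, lymphoblastoid LYMP1-002 cells (human) receive compounds for 16 hr at 37 C. Viability is taken from CellTiter-Glo ATP luminescence, and AC50 derives from standard Hill fits.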

[5] = MultiTox-Fluor Cytotoxicity Assay - LYMP1-002 - Live Cells (AID 955); conditions: LYMP1-002 lymphoblastoid live-cell protease fluorescence viability; series mostly up to 46.1 µM;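 further: cells exposed to compound for 16 hours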
Procedure, shortened: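 Cells were seeded at 2500 per well and incubated 5 hr. Compounds were then added for 16 hr at 37 C, followed by MultiTox-Fluor reagent for 60 min at room temperature and fluorescence reading of viable-cell protease signal.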

[6] = MultiTox-Fluor Cytotoxicity Assay - LYMP1-003 - Live Cells (AID 962); conditions: LYMP1-003 lymphoblastoid cells, MultiTox-Fluor live-cell protease fluorescence; series mostly up to 92.2 µM;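 further: cells exposed to compound for 16 hours at 37 °C; cytotoxic hits lower the live-cell protease signal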
Procedure, shortened: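 Acute cytotoxicity is scored as a drop in live-cell protease activity in human lymphoblastoid LYMP1-003 cells after 16 hr compound exposure at 37 C. AC50 values come from Hill-equation modelling of concentration-response data.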

[7] = Cell Viability - LYMP1-003 - Assay at 24 hr (AID 963); conditions: LYMP1-003 lymphoblastoid cell viability; series mostly up to 92.2 µM; further: potency means the concentration at half of the fitted maximal effect
Procedure, shortened: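 Cytotoxicity is scored as a concentration-dependent fall in ATP-linked luciferase signal in human lymphoblastoid LYMP1-003 cells treated 24 hr at 37 C in complete culture medium.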

[8] = MultiTox-Fluor Cytotoxicity Assay - LYMP1-002 - Dead Cells (AID 960); conditions: LYMP1-002 lymphoblastoid cells, dead-cell protease fluorescence; series mostly up to 46.1 µM; further: nearly all actives have a fitted effect of over 60% in size
Procedure, shortened: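 Cells were plated, rested 5 hr, then treated with compound dilution series for 16 hr at 37 C. After adding substrate reagent and 60 min at room temperature, dead-cell protease fluorescence gave concentration-response curves fitted by the Hill equation.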

[9] = MultiTox-Fluor Cytotoxicity Assay - LYMP1-003 - Dead Cells (AID 961); conditions: LYMP1-003 lymphoblastoid cells, dead-cell protease fluorescence; series mostly up to 92.2 µM; further: nearly all actives have a fitted effect of over 70% in size; further: potency means the concentration at half of the fitted maximal effect
Procedure, shortened: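 Dead-cell protease release, detected as bis-AAF-R110 fluorescence at 485/520 nm, was measured in LYMP1-003 cells after 16 h compound treatment at 37 C. AC50 values came from Hill-modeled qHTS curves normalized to DMSO (0%) and 15 uM tetraoctylammonium bromide (100%).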

[10] = Cell Viability - LYMP1-003 - Assay at 40 hr (AID 964); conditions: LYMP1-003 lymphoblastoid viability; series mostly up to 92.2 µM; further: nearly all actives have a fitted effect of over 60% in size; further: potency means the concentration at half of the fitted maximal effect
Procedure, shortened: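 Luminescent ATP signal (CellTiter-Glo) served as the viability read-out after 40 hr compound treatment of human lymphoblastoid LYMP1-003 cells at 37 C. Decreases in ATP were fitted with the Hill equation to give AC50.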

Measured: Potency

Pyruvate kinase PKM (Homo sapiens), sequence (P14618 whole entry, looked up): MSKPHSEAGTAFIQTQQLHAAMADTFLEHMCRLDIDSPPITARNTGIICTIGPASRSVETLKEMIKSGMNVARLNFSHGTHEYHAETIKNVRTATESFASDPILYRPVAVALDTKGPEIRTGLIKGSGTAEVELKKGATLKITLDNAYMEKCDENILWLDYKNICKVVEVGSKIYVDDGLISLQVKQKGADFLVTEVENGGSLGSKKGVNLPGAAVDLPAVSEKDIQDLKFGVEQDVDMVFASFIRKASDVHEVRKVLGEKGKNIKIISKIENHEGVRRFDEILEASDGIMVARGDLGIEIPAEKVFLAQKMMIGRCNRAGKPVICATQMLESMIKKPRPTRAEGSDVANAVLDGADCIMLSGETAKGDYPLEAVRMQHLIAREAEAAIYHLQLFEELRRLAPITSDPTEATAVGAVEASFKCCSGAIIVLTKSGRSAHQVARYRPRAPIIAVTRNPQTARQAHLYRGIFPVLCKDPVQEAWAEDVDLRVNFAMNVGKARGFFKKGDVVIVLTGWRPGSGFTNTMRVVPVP
Pyruvate kinase (Leishmania mexicana), sequence (Q27686 2-499 E452W): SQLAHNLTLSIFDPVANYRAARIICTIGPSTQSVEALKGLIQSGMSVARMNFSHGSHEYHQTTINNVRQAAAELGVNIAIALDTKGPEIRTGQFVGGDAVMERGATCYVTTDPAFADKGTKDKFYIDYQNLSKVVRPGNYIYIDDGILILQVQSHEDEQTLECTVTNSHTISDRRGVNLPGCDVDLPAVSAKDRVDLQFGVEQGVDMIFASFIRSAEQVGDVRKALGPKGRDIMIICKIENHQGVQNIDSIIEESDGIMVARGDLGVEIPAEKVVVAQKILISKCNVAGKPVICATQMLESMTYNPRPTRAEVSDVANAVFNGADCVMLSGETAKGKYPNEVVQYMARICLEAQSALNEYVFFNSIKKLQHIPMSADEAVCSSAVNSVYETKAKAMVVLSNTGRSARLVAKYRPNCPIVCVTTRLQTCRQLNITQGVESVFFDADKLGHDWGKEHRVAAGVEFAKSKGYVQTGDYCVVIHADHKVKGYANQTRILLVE

C[C@]12CC[C@@H]3c4ccc(O)cc4CC[C@H]3[C@@H]1CCC2=O
inactive: [1] | [2]

OCc1cc(C(O)CNCCCCCCOCCCCc2ccccc2)ccc1O (centres undefined)
inactive: [1] | [2]

Cc1cc(N)c2ccccc2[n+]1CCCCCCCCCC[n+]1c(C)cc(N)c2ccccc21
inactive: [1] | [2]

CN(C)CCCN1c2ccccc2Sc2ccc(Cl)cc21
inactive: [1] | [2]

CCCCCCCCCCCCCCCC(=O)NCCO
inactive: [1] | [2]

CNCCCC1c2ccccc2C=Cc2ccccc21
inactive: [1] | [2]

CC(C)C(=O)c1c(C(C)C)nn2ccccc12
inactive: [1] | [2]

CN(C)CCC=C1c2ccccc2CCc2ccccc21
inactive: [1] | [3] | [4] | [2] | [5] | [6] | [7]

COc1ccc(Cl)cc1C(=O)NCCc1ccc(S(=O)(=O)NC(=O)NC2CCCCC2)cc1
inactive: [1] | [2]

C[C@]12C[C@H](O)[C@H]3[C@@H](CCC4=CC(=O)CC[C@@]43C)[C@@H]1CC[C@@H]2C(=O)CO
inactive: [1] | [3] | [4] | [2] | [5] | [8] | [9] | [6] | [7] | [10]

Nc1cc(=O)[nH]c(N)n1
inactive: [1] | [2]

CC(C)NC[C@H](O)c1ccc(O)c(O)c1
inactive: [1] | [2]

CCN(CC)CCOC(=O)C1(C2CCCCC2)CCCCC1
inactive: [1] | [2]

NC1CCN(c2cccc(Cl)n2)CC1
inactive: [1] | [2]

OCCN1CCN(CCCN2c3ccccc3Sc3ccc(Cl)cc32)CC1
inactive: [1] | [2]

CC1=C(CC(=O)O)c2cc(F)ccc2/C1=C\c1ccc(S(C)(=O)=O)cc1
inactive: [1] | [2]

CC(=O)OCC(=O)[C@@]1(O)CC[C@H]2[C@@H]3CCC4=CC(=O)CC[C@]4(C)[C@H]3C(=O)C[C@@]21C
inactive: [1] | [2]

COC(=O)C1=C(C)NC(C)=C(C(=O)OC)C1c1ccccc1[N+](=O)[O-]
inactive: [1] | [2]

CCN(CC)CCNC(=O)c1cc(Cl)c(N)cc1OC
inactive: [1] | [2]

N=c1c[n+](N2CCOCC2)[n-]o1
inactive: [1] | [2]

CCCn1cnc2c1c(=O)n(CCCCC(C)=O)c(=O)n2C
inactive: [1] | [2]

COc1ccccc1O
inactive: [3] | [4] | [5] | [8] | [9] | [6] | [7] | [10]

NCCNCCNCCNCCN
inactive: [3] | [4] | [5] | [8] | [9] | [6] | [7] | [10]

CCCCOC(=O)c1ccc(O)cc1
inactive: [3] | [4] | [5] | [8] | [9] | [6] | [7] | [10]

NC(=O)c1ncn([C@@H]2O[C@H](CO)[C@@H](O)[C@H]2O)n1
inactive: [3] | [4] | [2] | [5] | [8] | [9] | [6] | [7]

CC1=C(CC(=O)O)c2cc(F)ccc2/C1=C\c1ccc(S(C)=O)cc1 (centres undefined)
inactive: [1] | [2]

CC1(C)[C@@H]2CC[C@@]1(C)C(=O)C2
inactive: [3] | [4] | [5] | [9] | [6] | [7] | [10]

Oc1cccc(O)c1
inactive: [4] | [5] | [9] | [6] | [7] | [10]

NC(N)=NCCC[C@H](N)C(=O)O
inactive: [1] | [2]

O=C1O[C@H]([C@@H](O)CO)C(O)=C1O
inactive: [3] | [4] | [5] | [8] | [9] | [6] | [7] | [10]

Nc1ccc(S(=O)(=O)Nc2nccs2)cc1
inactive: [3] | [4] | [5] | [9] | [6] | [7] | [10]

CN(C)CCCN1c2ccccc2CCc2ccccc21
inactive: [1] | [2]

Cc1cc2nc3c(=O)[nH]c(=O)nc-3n(C[C@H](O)[C@H](O)[C@H](O)CO)c2cc1C
inactive: [3] | [4] | [8] | [6] | [7] | [10]
active: [9] 39.8 µM

Cc1cc(CC(=O)O)n(C)c1C(=O)c1ccc(Cl)cc1
inactive: [3] | [4] | [5] | [8] | [9] | [6] | [7] | [10]

CCCCCCCCCCCCOS(=O)(=O)O
inactive: [3] | [4] | [5] | [8] | [9] | [6] | [7] | [10]

Cc1c(O)cccc1C(=O)N[C@@H](CSc1ccccc1)[C@H](O)CN1C[C@H]2CCCC[C@H]2C[C@H]1C(=O)NC(C)(C)C
active: [3] 39.8 µM | [4] 50.1 µM | [9] 50.1 µM | [7] 39.8 µM | [10] 39.8 µM
